Source: the supplement of paper PMC11732987, “Enantioselective OTUD7B fragment discovery through chemoproteomics screening and high-throughput optimisation” (Communications Chemistry, 2025)

How the values were obtained:
Assay in all cases: log2 ratio of Biotin-Ahx-Ub-VS probe labelling (fragment/DMSO); higher = less target engagement (more negative = stronger competition), active = hit call of the paper (q ≤ 0.05, log2 ratio ≤ -1)
Details in all cases: compound concentration: 200 uM; treatment time: 3 h
USP34 = USP34 (UniProt Q70CQ2)
How it was run: (§1)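 Triplicate samples of HEK293T lysate, 495 µg each, received fragment at 200 µM or vehicle for 3 h, followed by Biotin-Ahx-Ub-VS (0.5 µM final) for 1 h. After NeutrAvidin enrichment of labelled DUBs and LysC/trypsin digestion, peptides were run by diaPASEF LC-MS/MS. The values are average log2 fragment/vehicle ratios from global-median-normalised Spectronaut label-free quantities, tested by unpaired t-test on proteins having ≥2 unique peptides.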

USP36 = target: T1, USP36 (UniProt Q9P275)
T1 sequence (whole entry): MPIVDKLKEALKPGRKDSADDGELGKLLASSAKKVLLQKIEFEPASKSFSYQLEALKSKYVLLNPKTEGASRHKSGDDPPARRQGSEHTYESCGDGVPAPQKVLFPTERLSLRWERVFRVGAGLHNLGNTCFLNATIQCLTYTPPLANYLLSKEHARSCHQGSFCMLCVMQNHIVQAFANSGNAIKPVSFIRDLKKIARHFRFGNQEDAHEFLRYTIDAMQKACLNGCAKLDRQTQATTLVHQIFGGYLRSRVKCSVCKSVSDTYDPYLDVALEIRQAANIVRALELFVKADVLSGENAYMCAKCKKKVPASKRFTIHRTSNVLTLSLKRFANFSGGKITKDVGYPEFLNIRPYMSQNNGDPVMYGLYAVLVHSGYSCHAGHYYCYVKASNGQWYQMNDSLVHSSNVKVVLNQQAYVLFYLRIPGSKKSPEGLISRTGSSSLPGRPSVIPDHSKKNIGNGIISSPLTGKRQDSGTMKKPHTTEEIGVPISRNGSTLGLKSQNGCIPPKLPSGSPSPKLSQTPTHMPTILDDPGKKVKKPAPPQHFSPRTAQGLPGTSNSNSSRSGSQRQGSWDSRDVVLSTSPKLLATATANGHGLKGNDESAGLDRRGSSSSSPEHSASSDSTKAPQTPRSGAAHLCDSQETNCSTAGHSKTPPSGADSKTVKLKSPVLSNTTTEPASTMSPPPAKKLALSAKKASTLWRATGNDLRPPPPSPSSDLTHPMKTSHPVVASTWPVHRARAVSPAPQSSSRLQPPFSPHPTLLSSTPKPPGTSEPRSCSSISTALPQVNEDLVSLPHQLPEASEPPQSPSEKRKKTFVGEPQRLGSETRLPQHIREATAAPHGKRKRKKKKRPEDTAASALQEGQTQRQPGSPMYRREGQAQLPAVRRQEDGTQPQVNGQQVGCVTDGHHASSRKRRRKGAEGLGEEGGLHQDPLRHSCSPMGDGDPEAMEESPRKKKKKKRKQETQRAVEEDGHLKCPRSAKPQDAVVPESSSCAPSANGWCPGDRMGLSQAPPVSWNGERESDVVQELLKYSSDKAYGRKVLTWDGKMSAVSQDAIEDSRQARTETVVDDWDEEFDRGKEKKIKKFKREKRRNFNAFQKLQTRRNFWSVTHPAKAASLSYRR
How it was run: as §1

USP38 = target: T2, USP38 (UniProt Q8NB14)
T2 sequence (whole entry): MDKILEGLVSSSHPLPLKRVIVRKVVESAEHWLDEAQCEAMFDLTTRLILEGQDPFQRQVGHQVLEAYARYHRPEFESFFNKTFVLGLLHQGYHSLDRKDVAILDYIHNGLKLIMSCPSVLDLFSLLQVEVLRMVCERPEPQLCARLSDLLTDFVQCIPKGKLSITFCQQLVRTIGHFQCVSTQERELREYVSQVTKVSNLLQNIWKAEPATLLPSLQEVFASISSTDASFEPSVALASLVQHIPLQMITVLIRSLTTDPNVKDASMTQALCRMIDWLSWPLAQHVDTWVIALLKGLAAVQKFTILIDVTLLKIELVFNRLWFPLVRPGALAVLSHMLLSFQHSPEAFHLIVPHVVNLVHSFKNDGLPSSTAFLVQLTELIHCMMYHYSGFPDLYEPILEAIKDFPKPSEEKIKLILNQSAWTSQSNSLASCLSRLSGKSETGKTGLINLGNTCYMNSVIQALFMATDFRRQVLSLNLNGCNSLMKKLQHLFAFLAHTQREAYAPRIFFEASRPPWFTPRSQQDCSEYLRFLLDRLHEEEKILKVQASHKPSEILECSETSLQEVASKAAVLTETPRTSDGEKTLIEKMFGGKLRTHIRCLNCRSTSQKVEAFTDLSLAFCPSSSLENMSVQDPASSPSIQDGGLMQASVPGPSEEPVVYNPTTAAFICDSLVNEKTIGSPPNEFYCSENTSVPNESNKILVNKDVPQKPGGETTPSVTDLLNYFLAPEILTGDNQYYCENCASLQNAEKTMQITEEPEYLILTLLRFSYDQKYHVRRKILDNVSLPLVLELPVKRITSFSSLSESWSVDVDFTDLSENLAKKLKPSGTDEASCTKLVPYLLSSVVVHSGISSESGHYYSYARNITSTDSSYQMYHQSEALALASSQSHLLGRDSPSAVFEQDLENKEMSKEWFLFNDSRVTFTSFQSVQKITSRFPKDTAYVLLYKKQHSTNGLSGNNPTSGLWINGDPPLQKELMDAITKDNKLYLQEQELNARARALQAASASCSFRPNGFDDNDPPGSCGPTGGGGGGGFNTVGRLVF
How it was run: as §1

USP39 = target: T3, USP39 (UniProt Q53GS9)
T3 sequence (whole entry): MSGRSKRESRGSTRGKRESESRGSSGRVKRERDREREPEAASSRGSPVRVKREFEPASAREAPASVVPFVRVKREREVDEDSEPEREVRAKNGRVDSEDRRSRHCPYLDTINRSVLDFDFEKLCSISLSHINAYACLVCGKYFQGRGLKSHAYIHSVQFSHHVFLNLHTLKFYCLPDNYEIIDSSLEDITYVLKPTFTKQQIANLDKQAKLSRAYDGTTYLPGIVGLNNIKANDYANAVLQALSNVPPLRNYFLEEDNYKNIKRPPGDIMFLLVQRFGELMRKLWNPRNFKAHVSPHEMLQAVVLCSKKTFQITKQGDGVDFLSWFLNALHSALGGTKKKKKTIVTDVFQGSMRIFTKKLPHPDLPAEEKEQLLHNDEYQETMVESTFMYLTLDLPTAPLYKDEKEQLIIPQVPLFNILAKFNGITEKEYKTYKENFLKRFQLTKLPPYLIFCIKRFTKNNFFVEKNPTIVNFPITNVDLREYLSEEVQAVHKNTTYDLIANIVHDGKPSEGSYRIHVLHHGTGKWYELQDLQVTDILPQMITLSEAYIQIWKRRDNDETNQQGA
How it was run: as §1

USP4 = target: T4, USP4 (UniProt Q13107)
T4 sequence (whole entry): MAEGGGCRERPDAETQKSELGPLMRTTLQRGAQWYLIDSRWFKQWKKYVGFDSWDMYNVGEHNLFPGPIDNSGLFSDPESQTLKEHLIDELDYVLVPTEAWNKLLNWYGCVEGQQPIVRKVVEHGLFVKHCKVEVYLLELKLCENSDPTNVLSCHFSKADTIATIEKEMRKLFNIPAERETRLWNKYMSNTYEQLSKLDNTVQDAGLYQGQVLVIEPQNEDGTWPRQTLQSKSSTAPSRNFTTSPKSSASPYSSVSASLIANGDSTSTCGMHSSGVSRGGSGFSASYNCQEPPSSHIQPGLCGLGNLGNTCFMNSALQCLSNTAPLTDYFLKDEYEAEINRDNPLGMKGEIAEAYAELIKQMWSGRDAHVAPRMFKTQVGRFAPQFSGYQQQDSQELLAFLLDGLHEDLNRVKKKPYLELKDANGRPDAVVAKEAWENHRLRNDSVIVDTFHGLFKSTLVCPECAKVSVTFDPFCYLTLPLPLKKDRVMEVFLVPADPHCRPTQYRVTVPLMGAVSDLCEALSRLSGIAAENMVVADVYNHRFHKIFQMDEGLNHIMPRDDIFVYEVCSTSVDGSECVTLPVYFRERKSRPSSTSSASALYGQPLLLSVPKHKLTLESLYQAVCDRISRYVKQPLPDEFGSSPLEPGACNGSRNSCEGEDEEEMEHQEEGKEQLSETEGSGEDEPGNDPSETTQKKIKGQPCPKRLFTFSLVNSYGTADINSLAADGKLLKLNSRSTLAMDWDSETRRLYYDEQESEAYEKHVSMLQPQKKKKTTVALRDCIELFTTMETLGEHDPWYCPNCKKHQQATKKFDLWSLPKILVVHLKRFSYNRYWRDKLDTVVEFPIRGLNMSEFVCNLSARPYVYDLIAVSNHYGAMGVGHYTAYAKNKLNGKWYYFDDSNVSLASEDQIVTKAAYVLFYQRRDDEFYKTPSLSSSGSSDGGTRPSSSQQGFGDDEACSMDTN
How it was run: as §1

Measured: log2 ratio of Biotin-Ahx-Ub-VS probe labelling

USP34, sequence (Q70CQ2 whole entry, the tested form may be a part): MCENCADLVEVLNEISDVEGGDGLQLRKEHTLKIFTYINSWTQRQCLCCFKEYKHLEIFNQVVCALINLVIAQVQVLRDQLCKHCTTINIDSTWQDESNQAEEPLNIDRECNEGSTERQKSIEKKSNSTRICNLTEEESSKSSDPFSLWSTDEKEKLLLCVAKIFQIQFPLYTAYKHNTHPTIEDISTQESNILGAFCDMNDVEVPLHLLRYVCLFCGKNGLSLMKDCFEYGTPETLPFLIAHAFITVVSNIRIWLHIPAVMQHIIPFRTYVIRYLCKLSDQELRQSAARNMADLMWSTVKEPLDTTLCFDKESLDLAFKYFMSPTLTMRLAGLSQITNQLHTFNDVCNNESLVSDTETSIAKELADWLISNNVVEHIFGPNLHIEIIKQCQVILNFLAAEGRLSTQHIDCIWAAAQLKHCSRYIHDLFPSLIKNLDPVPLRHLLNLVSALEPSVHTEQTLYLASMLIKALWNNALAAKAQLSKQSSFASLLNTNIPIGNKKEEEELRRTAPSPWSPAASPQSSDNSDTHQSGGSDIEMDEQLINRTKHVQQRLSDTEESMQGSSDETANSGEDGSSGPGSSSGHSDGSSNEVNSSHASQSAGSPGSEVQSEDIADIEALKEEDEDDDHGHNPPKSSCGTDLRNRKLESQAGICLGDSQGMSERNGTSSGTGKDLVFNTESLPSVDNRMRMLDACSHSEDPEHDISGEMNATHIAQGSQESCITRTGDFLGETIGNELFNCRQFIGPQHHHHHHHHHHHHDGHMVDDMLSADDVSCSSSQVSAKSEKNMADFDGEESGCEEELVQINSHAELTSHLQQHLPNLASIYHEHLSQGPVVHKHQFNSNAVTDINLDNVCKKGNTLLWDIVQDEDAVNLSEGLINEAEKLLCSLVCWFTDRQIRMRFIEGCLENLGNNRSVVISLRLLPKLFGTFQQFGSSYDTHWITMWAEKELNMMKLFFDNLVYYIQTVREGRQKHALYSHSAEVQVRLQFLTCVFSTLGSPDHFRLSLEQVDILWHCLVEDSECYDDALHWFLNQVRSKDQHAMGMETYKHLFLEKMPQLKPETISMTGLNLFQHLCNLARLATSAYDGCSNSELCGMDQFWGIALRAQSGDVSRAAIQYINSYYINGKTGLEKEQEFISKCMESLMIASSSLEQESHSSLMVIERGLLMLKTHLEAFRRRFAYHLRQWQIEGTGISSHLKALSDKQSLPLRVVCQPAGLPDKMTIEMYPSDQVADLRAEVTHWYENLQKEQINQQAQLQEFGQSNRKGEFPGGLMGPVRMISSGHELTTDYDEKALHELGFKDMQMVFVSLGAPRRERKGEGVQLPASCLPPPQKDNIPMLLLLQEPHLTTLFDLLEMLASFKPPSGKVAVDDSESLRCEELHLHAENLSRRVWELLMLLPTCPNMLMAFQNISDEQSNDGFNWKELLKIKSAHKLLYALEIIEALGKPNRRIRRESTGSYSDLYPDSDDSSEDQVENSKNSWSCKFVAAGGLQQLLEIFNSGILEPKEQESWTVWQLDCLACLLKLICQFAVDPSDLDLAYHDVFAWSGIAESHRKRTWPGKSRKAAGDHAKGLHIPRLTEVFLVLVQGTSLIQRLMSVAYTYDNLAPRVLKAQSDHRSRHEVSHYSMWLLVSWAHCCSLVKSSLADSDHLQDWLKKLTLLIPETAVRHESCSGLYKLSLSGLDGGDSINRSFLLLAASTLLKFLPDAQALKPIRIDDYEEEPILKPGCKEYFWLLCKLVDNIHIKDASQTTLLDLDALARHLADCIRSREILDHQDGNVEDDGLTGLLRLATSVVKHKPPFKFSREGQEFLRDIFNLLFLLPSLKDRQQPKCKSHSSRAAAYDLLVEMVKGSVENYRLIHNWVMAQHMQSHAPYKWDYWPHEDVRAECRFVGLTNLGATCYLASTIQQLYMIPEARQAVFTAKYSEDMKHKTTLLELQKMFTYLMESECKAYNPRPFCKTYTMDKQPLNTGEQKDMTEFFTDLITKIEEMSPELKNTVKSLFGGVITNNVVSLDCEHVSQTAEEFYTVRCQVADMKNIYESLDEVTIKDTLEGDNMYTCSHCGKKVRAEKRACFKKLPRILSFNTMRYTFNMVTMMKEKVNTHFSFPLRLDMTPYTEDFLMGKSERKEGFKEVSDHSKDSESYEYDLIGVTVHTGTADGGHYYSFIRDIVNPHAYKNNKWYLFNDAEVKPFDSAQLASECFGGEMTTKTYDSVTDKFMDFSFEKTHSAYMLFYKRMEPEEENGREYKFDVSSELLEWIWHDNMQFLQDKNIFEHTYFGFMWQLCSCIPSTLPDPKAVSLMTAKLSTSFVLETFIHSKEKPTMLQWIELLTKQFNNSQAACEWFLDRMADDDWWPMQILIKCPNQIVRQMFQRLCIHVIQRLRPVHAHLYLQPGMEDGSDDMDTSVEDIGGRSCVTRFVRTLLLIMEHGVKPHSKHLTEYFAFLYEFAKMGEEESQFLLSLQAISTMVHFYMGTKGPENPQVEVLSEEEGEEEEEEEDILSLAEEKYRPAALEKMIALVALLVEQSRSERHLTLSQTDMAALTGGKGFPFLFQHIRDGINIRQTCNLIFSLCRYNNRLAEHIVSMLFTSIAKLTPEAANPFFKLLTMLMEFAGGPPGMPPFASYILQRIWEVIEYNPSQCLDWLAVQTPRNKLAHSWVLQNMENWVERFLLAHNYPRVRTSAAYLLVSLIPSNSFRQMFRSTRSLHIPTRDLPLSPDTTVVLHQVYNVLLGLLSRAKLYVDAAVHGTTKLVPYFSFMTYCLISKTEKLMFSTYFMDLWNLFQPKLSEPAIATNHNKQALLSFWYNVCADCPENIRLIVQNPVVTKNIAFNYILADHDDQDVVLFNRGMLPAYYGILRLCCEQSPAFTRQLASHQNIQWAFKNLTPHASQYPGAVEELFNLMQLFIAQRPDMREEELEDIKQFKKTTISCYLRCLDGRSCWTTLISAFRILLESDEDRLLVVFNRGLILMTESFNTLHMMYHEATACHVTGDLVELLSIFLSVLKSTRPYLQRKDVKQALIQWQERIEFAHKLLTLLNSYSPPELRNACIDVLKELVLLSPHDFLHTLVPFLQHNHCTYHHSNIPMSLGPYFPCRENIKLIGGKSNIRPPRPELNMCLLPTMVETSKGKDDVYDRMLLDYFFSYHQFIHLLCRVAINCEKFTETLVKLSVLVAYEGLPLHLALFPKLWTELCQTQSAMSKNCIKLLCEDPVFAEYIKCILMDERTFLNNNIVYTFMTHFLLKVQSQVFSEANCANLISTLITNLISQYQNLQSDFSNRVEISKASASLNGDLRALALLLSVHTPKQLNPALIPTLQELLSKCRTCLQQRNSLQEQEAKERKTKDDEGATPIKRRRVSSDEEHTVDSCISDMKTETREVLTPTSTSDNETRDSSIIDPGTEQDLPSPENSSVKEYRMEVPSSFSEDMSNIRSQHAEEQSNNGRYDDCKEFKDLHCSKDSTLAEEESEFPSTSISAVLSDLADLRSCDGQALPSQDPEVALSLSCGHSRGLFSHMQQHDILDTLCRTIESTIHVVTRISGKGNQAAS

CCN(Cc1ccc(C#N)cc1F)C(=O)CCl
inactive: USP34 -0.454 | USP36 -0.0792 | USP38 -0.292 | USP39 -0.0856 | USP4 -0.105
